The source of these data is PubChem BioAssay (NCATS).

Inconclusive results are not listed. Where a call stands in place of a potency, no number is given. Values without a mark were called inactive. Active and inactive are the calls of the source. Calls come from the whole dose curve; as a rule, active = well fitted inhibition curve with a large enough effect; inconclusive = small, poorly fitted or top-dose-only effect; inactive = flat fitted curve, though single readings scatter. Where a SMILES comes first, the peptide text is derived from it. The star is where a group is joined. AFC = O=c1cc(C(F)(F)F)c2ccc(N*)cc2o1

The assay is described as follows: P-glycoprotein substrates identified in KB-8-5-11 adenocarcinoma cell line, qHTS therapeutic library screen (AID 1346987). Note: nearly all actives have a fitted effect of over 65% in size. Conditions: KB-8-5-11 (P-gp overexpressing) viability, CellTiter-Glo, 72 h; series mostly up to 44.5 µM. In short, it runs like this:
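KB-8-5-11: colchicine-selected sub-line of KB-3-1 over-expressing P-gp; assay medium lacked colchicine. 72 h drug exposure at 37 degree C, CellTiter-Glo.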
In general terms: In qHTS, concentration-response curves come from the screen itself.
For the molecule `CNC(=O)COC(=O)NCCC1CCN(c2cccc(C)n2)CC1`, the Potency entry is “inactive”.

As for `COC1=CC(=O)O[C@@H](CCc2ccccc2)[C@@H]1O`, the Potency entry is “inactive”.

Turning to `O=C(CCCCc1ccc2ccccc2c1)C(F)(F)F`, the Potency entry is “inactive”.

In the case of `CC(=O)N[C@@H](CC(C)C)C(=O)N[C@@H](CCC(=O)O)C(=O)N[C@@H](CCC(=O)O)C(=O)N[C@@H](CC(=O)O)C(=O)Nc1ccc2c(C(F)(F)F)cc(=O)oc2c1` (Ac-LEED-{AFC}), the Potency entry was “inactive”.

Take `C=C(C)C(=O)O[C@H]1C[C@@](C)(OC(C)=O)[C@@]2(O)CC[C@@](C)(O)[C@H](OC(C)=O)[C@@]23OC(=O)C(COC)=C13`: the Potency result is “inactive”.

As to `CO[C@H]1C=C2C(CC[C@H](O[C@@H]3O[C@H](CO)[C@@H](O)[C@@H](O)[C@H]3O)C2(C)C)[C@]2(C)CC[C@]3(C)C([C@H](C)C(O)C(C=C(C)C)O[C@@H]4O[C@H](CO)[C@@H](O)[C@@H](O)[C@H]4O)CC[C@@]3(C)C12` (some centres undefined), the activity change, negative = cytotoxicity is 0.439% [at 9.29 µM].

Take `CC/C=C/CC1=C(CCCCCCCC(=O)O)CCC1=O`: the Potency entry was “inactive”.

Consider `COc1cc(/C=C/C(=O)OC2CC3CCC2(C)C3(C)C)ccc1O` (centres undefined), for which the Potency result was “inactive”.

On to `C[C@]12CCC[C@](C)(C(=O)O)C1CCC13C=C(CO)C(CCC12)C3` (some centres undefined), for which the Potency entry was “inactive”.

Consider `N[C@@H](CC(=O)N1CCn2c(nnc2C(F)(F)F)C1)Cc1[nH]nc2c(F)c(F)ccc12`, for which the Potency entry is “inactive”.

With `CC(=O)OC1C(O)C(C)=C(CCC(C)CC(=O)O)C2(C)CCCC(C)(C)C12` (centres undefined), the Potency entry is “inactive”.

Turning to `CC1CCC2(C(=O)OC3OC(COC4OC(CO)C(O)C(O)C4O)C(O)C(O)C3O)CCC3(C)C(=CCC4C5(C)CCC(O)C(C)(C(=O)O)C5CCC43C)C2C1(C)O` (centres undefined), the activity change, negative = cytotoxicity was 1.52% [at 9.29 µM].

Take `OC[C@H]1O[C@@H](Oc2ccc(O)c3cccc(O)c23)[C@H](O)[C@@H](O)[C@@H]1O`: the Potency result is “inactive”.

Turning to `CCOC(=O)c1ccc(N(C)c2csc(-c3ccccc3)n2)cc1`, the Potency entry is “inactive”.
